# Sampled rows, rich in hits. Any-hit rate of the full collection: about 2.3%.
# BRCT inh green = BRCA1 BRCT-phosphoprotein interaction inhibition | P38398 | Potency, µM (series often up to 76.9 µM), for the others: at the top dose activity change, negative = inhibition, usual class: inhibitors | BRCA1 BRCT-phosphopeptide binding, green fluorescence polarization | 0.05% of 75,000 active;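 also: potency is read from the fitted curve at half-maximal effect; plate controls were peptide without protein for full effect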
# Target sequence (P38398 whole entry, looked up): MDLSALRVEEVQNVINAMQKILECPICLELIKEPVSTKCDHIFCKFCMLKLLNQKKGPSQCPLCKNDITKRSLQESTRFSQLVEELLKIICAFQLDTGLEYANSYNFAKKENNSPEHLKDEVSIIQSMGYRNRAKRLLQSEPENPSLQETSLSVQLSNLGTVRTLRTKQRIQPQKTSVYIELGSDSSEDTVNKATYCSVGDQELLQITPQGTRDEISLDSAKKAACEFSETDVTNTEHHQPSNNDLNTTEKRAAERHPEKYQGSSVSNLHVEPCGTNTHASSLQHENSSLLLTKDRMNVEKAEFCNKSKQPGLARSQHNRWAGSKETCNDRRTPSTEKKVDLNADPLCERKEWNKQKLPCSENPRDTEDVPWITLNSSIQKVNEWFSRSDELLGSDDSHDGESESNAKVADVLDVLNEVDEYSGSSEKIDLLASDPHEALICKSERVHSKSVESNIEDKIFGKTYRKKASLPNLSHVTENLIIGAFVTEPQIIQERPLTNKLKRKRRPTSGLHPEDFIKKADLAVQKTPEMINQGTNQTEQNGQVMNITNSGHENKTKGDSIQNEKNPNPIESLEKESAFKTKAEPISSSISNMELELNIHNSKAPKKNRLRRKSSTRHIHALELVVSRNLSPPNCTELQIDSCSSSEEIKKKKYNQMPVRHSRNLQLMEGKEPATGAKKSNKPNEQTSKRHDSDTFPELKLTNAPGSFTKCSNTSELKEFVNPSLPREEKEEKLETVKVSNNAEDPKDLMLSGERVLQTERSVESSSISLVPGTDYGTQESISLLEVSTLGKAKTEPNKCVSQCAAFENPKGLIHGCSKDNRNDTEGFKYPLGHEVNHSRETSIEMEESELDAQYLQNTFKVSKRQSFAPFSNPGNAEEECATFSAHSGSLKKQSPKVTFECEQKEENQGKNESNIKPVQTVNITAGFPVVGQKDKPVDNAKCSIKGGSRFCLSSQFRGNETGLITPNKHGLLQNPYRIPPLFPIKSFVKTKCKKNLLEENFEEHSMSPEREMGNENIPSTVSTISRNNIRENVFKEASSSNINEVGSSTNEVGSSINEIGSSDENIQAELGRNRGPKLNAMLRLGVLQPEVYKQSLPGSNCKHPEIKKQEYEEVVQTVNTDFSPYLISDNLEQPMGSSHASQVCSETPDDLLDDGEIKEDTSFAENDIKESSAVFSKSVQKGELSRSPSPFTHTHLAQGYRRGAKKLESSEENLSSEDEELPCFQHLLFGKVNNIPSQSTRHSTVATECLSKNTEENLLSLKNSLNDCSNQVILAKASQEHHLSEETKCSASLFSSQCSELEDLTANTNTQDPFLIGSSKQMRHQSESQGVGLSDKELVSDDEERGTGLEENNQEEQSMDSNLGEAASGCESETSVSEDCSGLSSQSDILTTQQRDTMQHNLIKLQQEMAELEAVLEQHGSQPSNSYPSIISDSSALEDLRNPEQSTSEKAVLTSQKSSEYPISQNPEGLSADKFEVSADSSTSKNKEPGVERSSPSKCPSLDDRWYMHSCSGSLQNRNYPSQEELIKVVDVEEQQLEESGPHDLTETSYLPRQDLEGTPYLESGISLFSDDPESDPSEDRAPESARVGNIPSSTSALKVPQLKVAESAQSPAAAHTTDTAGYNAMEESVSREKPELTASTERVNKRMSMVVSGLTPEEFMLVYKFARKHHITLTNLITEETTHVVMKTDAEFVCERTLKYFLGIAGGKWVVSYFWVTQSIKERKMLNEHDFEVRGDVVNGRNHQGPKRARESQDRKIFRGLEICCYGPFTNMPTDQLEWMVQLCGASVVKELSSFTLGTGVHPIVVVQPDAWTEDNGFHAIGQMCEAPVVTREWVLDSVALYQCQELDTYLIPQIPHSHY
#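 Fluorescence polarization: His-tagged BRCT (~35 kDa BRCA1 C-terminus, 250 nM) bound to 100 nM fluorescein-labeled phosphorylated 10-aa BACH1 peptide, pH 7.3 phosphate buffer with DTT and Tween 20. Compounds incubated 12 min at room temperature; inhibition read as lowered polarization.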
# DNA Pol III inh = blocks replication by bacterial DNA polymerase III holoenzyme; reconstituted DNA polymerase III holoenzyme replication, biochemical; Potency, µM (top dose mostly 57.1 µM), without a hit: at the top dose activity change, negative = inhibition; 0.25% of 71,000 active; also: potency is read from the fitted curve at half-maximal effect; % is scaled to controls: 0 for no effect and ±100 for the full control effect
#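 Reconstituted *E. coli* holoenzyme (0.35 nM Pol III, 1 nM beta, 154 nM SSB, 2 nM primase) was preincubated with compound for 15 min at RT. Synthesis on 1.4 nM ssM13Gori ran 35 min, then was stopped with PicoGreen/EDTA and read as dsDNA fluorescence.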
# BRCT PPI red = inhibitors of human BRCA1 BRCT-phosphoprotein interaction (red fluorophore); P38398; BRCT-phosphopeptide binding, red fluorescence polarization; Potency, µM (series often up to 76.9 µM), for the others: at the highest dose activity change, negative = inhibition, most hits filed as inhibitors; 0.03% of 75,000 active; AID 892; also: % is scaled to controls: 0 for no effect and ±100 for the full control effect
#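 Rhodamine-labelled pBACH1 10-mer (100 nM) bound to BRCT domain (100 nM) at pH 7.3; compounds incubated 12 min room temperature, polarization read. Free peptide defines full inhibition; unlabelled decapeptide titrated as control.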
# Tau filament bind = binds recombinant human tau filaments; P10636; recombinant tau filaments, thioflavin S fluorescence, 15 h; filaments grown with octadecylsulfate alongside compound; Potency, µM (top dose mostly 57.1 µM), for the others: at the top dose activity change, negative = inhibition; 2% of 71,000 active;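 also: potency is read from the fitted curve at half-maximal effect; % is scaled to controls: 0 for no effect and ±100 for the full control effect; actives lower thioflavin S fluorescence by blocking filaments or displacing dye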
#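 Assay mix: 1 uM His-tagged tau, 30 uM sodium octadecylsulfate, thioflavine S dye in HEPES/NaCl/DTT buffer. Compound is added prior to the inducer. Fluorescence after 15 h at 37 C.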
# YjeE inh = inhibitors of E. coli YjeE (TsaE) | 0.05% of 71,000 active | AID 605 | Potency, µM | P0AF67 | purified YjeE enzyme, qHTS inhibition assay
#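 Fluorescence polarization of a BODIPY Texas Red–ADP probe (2 uM) bound to purified YjeE (10 uM) was read after 15 min room-temperature incubation with compounds. Loss of polarization marks inhibitors; ADP serves as titrated control.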
# Hsp90 Hop PPI = changes Hsp90-Hop TPR2A binding signal, up or down; AlphaScreen TPR2A-His6 binding biotin-Hsp90 C-terminal peptide; Potency, µM (series often up to 57 µM), without a hit: at the highest dose activity change, negative = inhibition; 0.44% of 71,000 active; active = well fitted curve in either direction with a large enough effect; inconclusive = small, poorly fitted or top-dose-only effect, or another doubt; also: potency is read from the fitted curve at half-maximal effect; % is scaled to controls: 0 for no effect and ±100 for the full control effect
# Numbers without * were called inactive; i = inactive; ? = inconclusive; / = not tested or not shown; ! = a repeat was not active; [ ] = another dose, or the depositor's remark. Unless noted, calls follow the shape of the dose curve; as a rule, active = well fitted curve in the direction sought with a large enough effect; inconclusive = small, poorly fitted or top-dose-only effect, or another doubt; inactive = no such curve, though single readings can be large; an effect the other way counts as inactive or inconclusive.
SMILES,BRCT inh green,DNA Pol III inh,BRCT PPI red,Tau filament bind,YjeE inh,Hsp90 Hop PPI
O=c1cc(-c2ccc(O)cc2O)oc2ccccc12,-2%,-5%,0%,?,i,-1%
O=C1c2ccccc2C(O)N1Cc1ccc2c(c1)OCO2 (centres undefined),-1%,0%,0%,-15%,i,-1%[2.3 µM]
Cc1nc(N2CCOCC2)c2nc(-c3ccccc3)n(C(C)CN(C)C)c2n1 (centres undefined),0%,2%,0%,-11%,i,-5%
O=C(NC1CCCC1)C(c1ccsc1)N(Cc1ccco1)C(=O)Cc1cccs1 (centres undefined),-5%,-10%,0%,16µM*,i,-29%
Cn1ccc2cc3c(cc21)CCN3C(=O)Nc1cccnc1,-2%,-20%,-1%,32µM*,i,-13%
CNCCCC1c2ccccc2C=Cc2ccccc21,0%[34.4 µM],2%[25.6 µM],-1%[34.4 µM],5µM*!,i,-2%[26 µM]
COc1ccc(CCn2c(=N)c(C(=O)N3CCN(C)CC3)cc3c(=O)n4ccccc4nc32)cc1,0%,-10%,0%,16µM*,i,-4%
CCc1nc2sc3ccccc3c(=O)c2c(=O)n1Cc1ccco1,-1%,-6%,-3%,16µM*,i,-6%
Cc1ccc(C(C)C)n1C(=O)OC(C)(C)C,0%[15.4 µM],/,-3%[15.4 µM],/,/,/
CN1CCN(c2ncc3nc(-c4cc(F)cc(F)c4)c(=O)n(C4CC4)c3n2)CC1,-1%,-8%,1%,16µM*,i,?
O=C1c2ccccc2C(Nc2ccc3c(c2)OCO3)N1Cc1ccc2c(c1)OCO2 (centres undefined),5%,-7%,-1%,10µM*,i,-8%[2.3 µM]
O=C1c2ccccc2C(Nc2ccc3nc(-c4cccnc4)[nH]c3c2)N1Cc1ccco1 (centres undefined),-2%,-7%,-3%,7%,i,-6%
Cc1ccc2nsnc2c1S(=O)(=O)N1CCN(CCc2ccccc2)CC1,-1%,-7%,0%,25µM*,i,-3%
CO[C@@H]1/C=C\O[C@]2(C)Oc3c(C)c(O)c4c(O)c(c(CN5CCN(C)CC5)c(O)c4c3C2=O)NC(=O)/C(C)=C\C=C[C@@H](C)[C@@H](O)[C@H](C)[C@@H](O)[C@H](C)[C@H](OC(C)=O)[C@@H]1C,-1%[15.4 µM],-6%[11.4 µM],0%[15.4 µM],3%[11.4 µM],i,-17%[11 µM]
CCOC(=O)c1c(C)n(OCc2ccccc2)c2ccc3c(no[n+]3[O-])c12,-2%,1%,1%,135%,i,-6%
CC1(N)CCC(C(C)(C)N)CC1 (centres undefined),-6%,4%,-1%,6%,i,-1%
OCCN1CCN(c2ncnc3nc[nH]c23)CC1,1%,1%,1%,25µM*,i,-5%
CCN(CC)c1ccc(NC(=O)c2cnc3ccccn3c2=O)c(C)c1,-1%,/,-1%,/,/,/
Brc1ccc2c(c1)c1nc3ccccc3nc1n2CCN1CCOCC1,-3%,-20%,2%,16µM*,i,-13%
O=C1c2ccccc2C(Nc2ccc(F)c(Cl)c2)N1Cc1ccco1 (centres undefined),1%,0%,-2%,13µM*,i,-6%
CCOc1ccc(NC2c3ccccc3C(=O)N2Cc2ccco2)cc1 (centres undefined),0%,-4%,-1%,16µM*,i,-29%
COc1ccc(Cn2c(-c3ccco3)nc3oc4cc(OC)ccc4c(=O)c3c2=O)cc1,14%,-9%,-2%,10µM*,?,-3%
COc1ccc(C(=O)N2CCC3(CCN(Cc4ccccc4)CC3)CC2)cc1,-1%,-6%,1%,4%,i,0%
C=CC1=C(C)C2=NC1=CC1=NC(=CC3=NC(=CC4=NC(=C2)C(C)=C4CCC(=O)O)C(CCC(=O)O)=C3C)C(C=C)=C1C.[Zn],?,25µM*,32µM*,0.79µM*,79µM*,5µM*
CCS(=O)(=O)Nc1c(C(=O)OC)[nH]c2ccccc12,-2%,-10%,0%,-6%,i,-1%
SMILES,BRCT inh green,DNA Pol III inh,BRCT PPI red,Tau filament bind,YjeE inh,Hsp90 Hop PPI
Oc1ccccc1C(=S)N1CCCCCC1,1%,-5%,-1%,25µM*,i,-9%
O=c1c2ccccc2nc(SCc2nc3ccccc3s2)n1Cc1ccco1,1%,5%,-1%,9%,i,0%
Nc1ccc(CCNc2ncnc3c2ncn3[C@@H]2O[C@@H](CO)[C@H](O)[C@@H]2O)cc1,-8%,-11%,-2%,0%,i,-11%
CC(C)(C)c1c2c(c(C(C)(C)C)c3c1OCN(Cc1ccccc1)C3)OCN(Cc1ccccc1)C2,0%[15.4 µM],-16%[11.4 µM],-1%[15.4 µM],-3%[11.4 µM],i,-3%[11 µM]
[N-]=[N+]=Nc1ccc(C(=O)CSC[C@@H](NC(=O)CC[C@@H](N)C(=O)O)C(=O)NCC(=O)O)cc1,-1%,-5%,-4%,1%,i,-1%
O=C1c2ccccc2C(Nc2ccc(-c3nc4ccccc4[nH]3)cc2)N1Cc1ccco1 (centres undefined),3%,-6%,-1%,222%,i,-14%
COCCn1c(=O)c(-c2cn(C)c3ccccc23)nc2cnc(Oc3ccccc3)nc21,-4%,-8%,0%,153%,i,3.2µM*
CCCCc1ccc(Nc2nc(CCC)cc(=O)[nH]2)cc1,-2%,1%,0%,226%,i,-7%
Cc1ccc2c(c1)[C@H]1OCC[C@H]1[C@@H](c1ccncc1)N2,-1%,0%,0%,-10%,i,-4%
COc1ccc(C(=O)N2c3cc4c(cc3C(C)=CC2(C)C)OCO4)cc1,-3%,-2%,-1%,16µM*,i,-29%
CCOC(=O)C1=C(C)NC(C)=C(C(=O)OC)[C@@H]1c1cccc([N+](=O)[O-])c1,-1%[34.4 µM],-8%[25.6 µM],-1%[34.4 µM],-27%[25.6 µM],i,-3%[26 µM]
CC(C)c1cccc2nc3c(c([Si](C)(C)C)c12)Cn1c-3cccc1=O,1%,-6%,-1%,32µM*,i,?
c1ccc(-c2cc3c(ccc4nonc43)nn2)cc1,-3%,1%[11.4 µM],-2%,3.2µM*,i,-11%[11 µM]
O=C(Cn1cnnn1)OCC(=O)c1ccc(Cl)s1,3%,2%,-2%,10µM*,i,-10%
COc1cccc(-c2nccc(NCc3ccccc3OC)n2)c1,-2%,4%,-2%,-14%,i,2%
CCN1C=C(Cc2cccs2)C2=C(C1)C(c1cccs1)C(C#N)=C(N)O2 (centres undefined),19%,0%,0%,4µM*,i,-23%
CCN1CCCC(OC(=O)C(c2ccccc2)c2ccccc2)C1 (centres undefined),0%[3.08 µM],/,2%,/,/,/
O=C1c2cccc(O)c2C(=O)c2c(O[C@@H]3O[C@H](CO)[C@@H](O)[C@H](O)[C@@H]3O)cccc21,-1%[15.4 µM],-10%[11.4 µM],-1%[15.4 µM],-7%[11.4 µM],i,-3%[11 µM]
N#CCCN1CCN(C(=S)c2ccc(-c3cccc(Cl)c3)o2)CC1,1%,11%,0%,4µM*,i,?
CCc1c2c(nc3c(C(C)C)cccc13)-c1cccc(=O)n1C2,8%,-10%,-2%,174%,i,?
C#CCCCO/N=C1/C[C@@H](O)[C@@H](O)[C@@H]2[C@@H]3C(=O)N(c4cccc(Oc5ccccc5)c4)C(=O)[C@H]3CC[C@@H]12,0%[15.4 µM],/,1%[15.4 µM],/,/,/
COc1ccc(OC)c(NC2c3ccccc3C(=O)N2Cc2ccc3c(c2)OCO3)c1 (centres undefined),1%,-3%,0%,20µM*,i,0%[2.3 µM]
O=S(=O)(O)c1ccc(NN(c2c(O)ccc3ccccc23)S(=O)(=O)O)cc1,-1%[15.4 µM],-12%[11.4 µM],1%[15.4 µM],-5%[11.4 µM],i,?
